Compounds with a hit are over-represented: about 3.1% of the library has one in this group of screens.
EWS-Fli block = EWS/Fli-driven NR0B1 reporter inhibitors, primary screen, A673 cells, NR0B1 luciferase, luminescence, MLPCN library; 0.67% of 350,000 active; inhibition, % at 12.6 µM; viability-normalised; AID 651661, 2012;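 active = mean inhibition of at least 50% after viability correction, with every replicate also passing that limit; inconclusive = mean reaches 50% but only one of two replicates passes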;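 also: firefly luciferase signal divided by Alamar Blue viability fluorescence both relative to DMSO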
LMP1 NFkB inh = EBV LMP1-driven NF-kappaB luciferase reporter inhibitors, primary screen, cell-based, luminescence, single point. LMP1-induced NF-kappaB luciferase reporter cells. 0.69% of 350,000 active. inhibition, % at 12.5 µM; in the data active = inhibition above about 41%; inconclusive = no clear call, values can overlap the other calls
PAX8 reporter = inhibitors of PAX8-driven TPO luciferase reporter, primary screen, RMG-I cells, single concentration | 1.2% of 360,000 active | inhibition, % at 12.6 µM | SteadyGlo, 24 h;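 active = mean replicate inhibition at least 60% with every replicate also reaching 60%; inconclusive = only one of the two criteria is met; inactive = mean below 60% and not all replicates reaching 60%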;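 also: luciferase light reporting Pax8 driven TPO promoter activity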
TWEAK-Fn14 inh = inhibitors of TWEAK-Fn14 signaling, primary screen, luciferase reporter cells, uHTS; TWEAK-stimulated Fn14 reporter cells, luciferase luminescence, 8 h; inhibition, % at 10 µM; 2% of 360,000 active; AID 1159606, 2016; in the data active = inhibition above about 50%
LGR2 inh = inhibitors of bursicon-induced LGR2 CRE-luciferase signal, primary screen, cell-based, HEK293, CRE-luciferase reporter, bursicon stimulation | inhibition, % at 9.99 µM | bursicon-stimulated, 4 h | 0.35% of 380,000 active | Drosophila bursicon receptor LGR2 (rickets) | AID 720647, 2013;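 active = drop in luminescence signal, shown as inhibition above about 50% in the replicate tests, limit read from the data, passing the limit was not always enough; inconclusive = probably only some replicates passing the limit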;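 also: agonist challenge used bursicon conditioned medium at about half maximal strength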
TROY signal inh = inhibitors of TROY-driven NF-kB signaling, primary screen, Q293 LMP1-TROYcd cells, NF-kB luciferase, uHTS | Q293 LMP1-TROYcd NF-kB luciferase reporter, 4 h | inhibition, % at 10 µM | 0.98% of 360,000 active | AID 1347056, 2019;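 active = compounds whose plate-normalised and pattern-corrected inhibition of the luciferase reporter signal at the single screening dose is 50% or more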
A number is an active result; – = inactive; ? = inconclusive; · = not tested or not shown.

SMILES	EWS-Fli block	LMP1 NFkB inh	PAX8 reporter	TWEAK-Fn14 inh	LGR2 inh	TROY signal inh
CCNc1nc2c(c(=O)[nH]c(=O)n2C)n1CC(C)C	–	–	–	–	–	–
O=S(=O)(c1ccccc1F)N1CC[C@@H]2[C@@H](CO)Nc3ccc(-c4ccccc4F)cc3[C@@H]21	–	·	–	·	–	·
Cc1ccc2nc(-c3ccc(S(=O)(=O)N4CCCCC4)cc3)cn2c1	–	–	–	–	–	51.9
CN1C(=O)c2cc(NC(=O)c3cccs3)ccc2OC[C@H]2O[C@@H](CC(=O)NCC3CC3)CC[C@H]21	–	·	–	·	–	·
Cc1cc(Cl)n2c(nc3cc(F)c(F)cc32)c1C#N	58	–	74	69	–	–
COc1ccccc1C#Cc1ccc2c(c1)O[C@H](CN(C)Cc1cncnc1)[C@@H](C)CN([C@@H](C)CO)S2(=O)=O	–	·	–	·	–	·
C[C@H](CO)N1C[C@H](C)[C@@H](CN(C)Cc2ccc(Cl)c(Cl)c2)Oc2ccc(NS(=O)(=O)c3ccccc3)cc2CC1=O	–	·	83	·	–	·
C[C@@H]1CN([C@@H](C)CO)S(=O)(=O)c2ccc(-c3cccnc3)cc2O[C@@H]1CN(C)Cc1cncnc1	–	·	·	·	–	·
Fc1cccc2sc(Nc3nc4cc5c(cc4s3)OCO5)nc12	–	–	–	–	–	–
Cc1cccc(C)c1OCC(O)CN1CCC(CN2C(=O)c3cccc4cccc(c34)C2=O)CC1 (stereo unspecified)	·	–	·	62	·	–
C[C@H]1CN([C@@H](C)CO)C(=O)c2cc(-c3ccc(F)cc3)cnc2O[C@H]1CN(C)C(=O)c1ccncc1	–	·	·	·	–	·
COc1ccc(S(=O)(=O)Nc2ccc3c(c2)C(=O)N([C@@H](C)CO)C[C@@H](C)[C@@H](CN(C)S(=O)(=O)c2ccc(C)cc2)OCCCC[C@H](C)O3)cc1	–	·	–	·	–	·
CCC(NC(=O)Nc1nnc(C(F)(F)F)s1)(C(F)(F)F)C(F)(F)F	·	46	·	–	·	64
C=CCN1C(=O)[C@@]2(O[C@@H](CCO)[C@H]([Si](C)(C)c3ccc(OC)cc3)[C@H]2C)c2cc(N3CCC3=O)ccc21	–	·	–	·	·	·
NS(=O)(=O)c1c(Sc2ccccc2C(=O)O)ccc2ccccc12	–	–	–	54	–	–
Fc1ccc(-c2nnc(CN3CCC(c4nc5ccccc5s4)CC3)o2)cc1	·	–	–	52.6	·	–
O=C1/C(=C/c2cccnc2)CCC/C1=C\c1cccnc1	54	·	–	·	90	·
CCN(CC)c1ccc(/C=N/NC(=O)c2cccc(S(=O)(=O)Nc3ccccc3OC)c2)c(O)c1	–	57.9	74.2	–	–	–
CCOc1cc(/C=N/NC(=O)c2ccccc2-n2cccc2)ccc1O	–	71	–	–	–	–
COc1ccc(-c2cc(CNC(=O)CCl)on2)cc1	·	–	·	76	–	·
Cc1ccc(C(=O)N2CCc3ccccc32)cc1NC(=O)c1ccco1	–	–	–	89	–	–
COc1ccc(NC(=O)N(C)C[C@@H]2Oc3ccc(NC(=O)Nc4ccc5c(c4)OCO5)cc3C(=O)N([C@H](C)CO)C[C@@H]2C)cc1	–	·	·	·	–	·
COCC(=O)N1[C@@H](CO)[C@@H](c2ccc(-c3cccc(F)c3)cc2)C12CN(C(=O)C1CC1)C2	–	·	·	·	–	·
CCOC(=O)c1cnc(-n2nc(C)cc2C)nc1NC1CCCCC1	·	–	·	–	·	53.7
COC(=O)C1=C(CN2CCCc3ccccc32)NC(=O)NC1c1ccc(F)cc1 (stereo unspecified)	·	–	·	85.1	–	63.7
SMILES	EWS-Fli block	LMP1 NFkB inh	PAX8 reporter	TWEAK-Fn14 inh	LGR2 inh	TROY signal inh
COc1ccc(N2C(=O)CC(Cc3ccccc3)C2=O)cc1 (stereo unspecified)	·	–	–	–	·	–
CO[C@@H]1CN(C)C(=O)c2cc(NC(=O)NC(C)C)ccc2OC[C@H](C)N(C)C[C@@H]1C	–	·	·	·	–	·
Cc1cc(C(=O)COC(=O)c2cccnc2Cl)c(C)n1CC1CCCO1 (stereo unspecified)	–	65	–	99	·	88
C[C@@H]1CN([C@H](C)CO)C(=O)c2cc(NC(=O)Nc3ccc(F)cc3)ccc2O[C@@H]1CN(C)S(=O)(=O)c1ccc(Cl)cc1	–	·	–	·	–	·
O=C(NCCCN1CCOCC1)[C@@H]1[C@@H](CO)[C@@H]2Cn3c(ccc(C4=CCCC4)c3=O)[C@H]1N2	–	·	·	·	–	·
O=C(NCc1ccc2c(c1)OCO2)NC1CCCCC1	–	–	–	–	–	–
O=C(COc1ccc(Cl)cc1Cl)NC(=S)N1CCCc2ccccc21	–	–	·	58	–	–
COc1cccc(COC(=O)c2cc(S(=O)(=O)N3CCOCC3)ccc2Cl)c1OC	–	–	–	85	–	–
CCN(C(=S)Nc1cccc2ccccc12)c1ccccc1	–	–	–	83.0	–	–
Cc1cc(NC(=O)c2cccc(S(=O)(=O)N3CCCCCC3)c2)n(-c2ccccn2)n1	·	–	·	52	–	–
COc1ccccc1-c1ccc2c(c1)[C@H]1[C@H](CCN1S(=O)(=O)c1ccccc1F)[C@H](CO)N2	–	·	81	·	–	·
O=C(C[C@@H]1CC[C@H]2[C@@H](COC[C@@H](O)CN2C(=O)c2ccccc2F)O1)NCc1ccccc1	–	·	–	·	–	·
COc1ccc(CCNC(=O)c2cc3cc(F)ccc3nc2C)cc1OC	–	–	–	51	–	–
COc1cc(/C=N/Nc2ccc3ccccc3c2)ccc1OC(=O)c1ccco1	·	–	–	51.3	–	–
CO[C@H]1CN(C)C(=O)c2ccc(NC(=O)CC(F)(F)F)cc2OC[C@@H](C)N(C(C)=O)C[C@@H]1C	–	·	–	·	–	·
C[C@H]1CN([C@@H](C)CO)S(=O)(=O)c2ccc(C#CC3CCCC3)cc2O[C@H]1CN(C)Cc1cccnc1	–	·	–	·	–	·
COCCNC(=O)c1cccc(Nc2nc(-c3ccccc3)c3cc(Cl)ccc3n2)c1	–	–	–	62.8	–	–
CC(=O)c1c(C)[nH]c(C(=O)NCc2ccccc2F)c1C	–	–	–	54.3	–	–
CC(C)C[C@@H](CN1CCCC1CN1C(=S)NC[C@@H]1Cc1ccc(O)cc1)N1C[C@H](Cc2ccc(O)cc2)N(CC2CCCCC2)C1=S (stereo partly specified)	–	–	–	56	–	–
COc1ccccc1-c1ccc2c(c1)[C@H]1[C@H](CCN1S(=O)(=O)c1ccccc1F)[C@@H](CO)N2	–	·	–	·	–	·
Cc1noc(C)c1S(=O)(=O)Nc1ccc2c(c1)C(=O)N([C@H](C)CO)C[C@@H](C)[C@@H](CN(C)S(=O)(=O)c1cccs1)OCCCC[C@@H](C)O2	–	·	–	·	–	·
O=C(Nc1nc2c(s1)CCCC2)C1COc2ccccc2O1 (stereo unspecified)	–	–	–	82	80	71
CNC(=O)c1cc(Oc2ccc(NC(=O)Nc3ccc(Cl)c(C(F)(F)F)c3)cc2)ccn1	–	68	96	84	·	62
